Screens (PubChem BioAssay)
POLB inh = inhibitors of human DNA polymerase beta | Potency, µM (doses to about 114 µM), inactives show top-dose activity change, negative = inhibition, actives largely listed as inhibitors | Pol beta primer extension/strand displacement, fluorescence kinetic | 340,000 tested, 1.3% active | P06746; also: % is scaled to controls: 0 for no effect and ±100 for the full control effect
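Reaction started by 50 nM substrate onto compound-treated Pol beta (10 nM, 15 min preincubation, room temperature); plates read at 0 min and 10 min. Normalized concentration-effect data fitted by four-parameter Hill equation.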
Pol eta inh = inhibitors of human DNA polymerase eta | Q9Y253 | recombinant Pol eta, fluorescent DNA replication assay | Potency, µM (titrated, usually from 114 µM), inactives show at the highest dose activity change, negative = inhibition, usual class: inhibitors | 390,000 tested, 1.2% active | AID 588591; also: % is scaled to controls: 0 for no effect and ±100 for the full control effect
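Pol eta at 10 nM preincubated with compounds 15 min at room temperature; reaction started with fluorescent substrate (50 nM final) and read kinetically at 0 and 10 min.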
POLK inh = DNA polymerase kappa (human) inhibition; Q9UBT6; purified Pol kappa, fluorescent DNA synthesis assay, 10 min; Potency, µM (doses to about 107 µM), for the others: at the top dose activity, negative = inhibition, most hits filed as inhibitors; 400,000 tested, 0.53% active; also: % is scaled to controls: 0 for no effect and ±100 for the full control effect
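Here, compound and 10 nM enzyme are combined for 15 min at room temperature; adding 50 nM substrate (final) starts DNA synthesis, tracked by fluorescence at 0 and 10 min against buffer-only wells.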
Pol iota inh = DNA polymerase iota (human) inhibition. Q9UNA4. Pol iota fluorescent replication assay, 10 min. Potency, µM (highest dose often 115 µM), for the others: at the highest dose activity, negative = inhibition, actives largely listed as inhibitors. 390,000 tested, 1% active
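Fluorescent replication assay read twice, at 0 min and 10 min after adding 50 nM (final) substrate. Enzyme (10 nM) and compounds were first incubated 15 min at room temperature; enzyme-free buffer wells were negative controls.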
L3MBTL1 inh = inhibitors of human L3MBTL1; 230,000 tested, 0.66% active; AlphaScreen L3MBTL1–H3K9me1 peptide binding; Q9Y468; Potency, µM (series often up to 57.1 µM), inactives show at the highest dose activity, negative = inhibition, actives largely listed as inhibitors; also: % is scaled to controls: 0 for no effect and ±100 for the full control effect; nearly all actives have a fitted effect of over 60% in size
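Read-out is AlphaScreen signal from streptavidin donor and nickel chelate acceptor beads (10 ug/mL final each) bridging L3MBTL1 (50 nM) and biotinylated K9-monomethylated H3(1-15) peptide (75 nM), after 30 min compound exposure at room temperature.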
WRN inhibitor = WRN helicase (human) inhibition; AID 651768; WRN helicase unwinding, fluorescent forked duplex, kinetic; Potency, µM (titrated, usually from 114 µM), without a hit: at the top dose activity change, negative = inhibition, usual class: inhibitors; 360,000 tested, 0.46% active; Q14191; also: % is scaled to controls: 0 for no effect and ±100 for the full control effect; nearly all actives have a fitted effect of over 55% in size
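Enzyme (20 nM final) and test compound sit together 15 min at room temperature before substrate addition. Substrate is a single-forked duplex oligonucleotide (100 nM) labelled with fluorophore and quencher, with 2 mM ATP; helicase unwinding raises red fluorescence, read kinetically.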
Starred values were filed as active, the others as inactive; ? = inconclusive; . = no result shown; [ ] = remark or other dose. This is a sample that favours compounds with a hit; in the whole collection about 2.5% have one here. Calls follow the shape of the dose curve; as a rule, active = well fitted curve in the direction sought with a large enough effect; inconclusive = small, poorly fitted or top-dose-only effect, or another doubt; inactive = no such curve, though single readings can be large; an effect the other way counts as inactive or inconclusive. Potency is read from the fitted curve at half-maximal effect.

SMILES | POLB inh | Pol eta inh | POLK inh | Pol iota inh | L3MBTL1 inh | WRN inhibitor
Cc1cc(C)nc(Nc2ccc(O)cc2)n1 | 8% | -25% | -9% | 11% | . | 1%
N#Cc1c(N(CCO)CCO)nc(N)c2c(N)nc3c(c12)CC(=O)N3Cc1cccs1 | 2% | 40µM* | -9% | 3.5µM* | -24% | -14%
O=C(Nc1ccccc1-c1ccccc1)c1ccccc1Br | -3% | -14% | 8% | -16% | 0% | 3%
CCC(CC)C(=O)Nc1cccc(C(=O)NCc2ccco2)c1 | 3.2µM* | ? | ? | 40µM* | ? | -19%[57.1 µM]
CC(C)c1ccc(OCc2cc(=O)n3c(-c4ccccc4)csc3n2)cc1 | 20µM* | ? | -24% | ? | . | .
CN(CC(=O)Nc1cccc(F)c1)C(=O)CCSc1ccc(F)cc1 | . | -23% | 1% | 6% | 0% | -15%
COc1ccc(S(=O)(=O)c2nnn(-c3cc(Cl)c(OC)cc3OC)c2C)cc1 | 0% | 89µM* | -12% | ? | . | .
CN(C)c1cccc(CNC(=O)c2ccc3sc([C@H]4C[C@H](O)[C@@H](CO)O4)nc3c2)c1 | . | . | . | . | . | -8%
O=C1OC[C@@H]2CCCN2C(=O)[C@H](CC(=O)N(CCO)Cc2ccccc2)C/C=C\C[C@H]1Cc1ccc(F)cc1 | . | -14% | 0% | 33% | -4% | -5%
Cc1ccccc1CSc1ccc(-c2cccs2)nn1 | ? | -4% | -16% | -4% | . | .
CC(C)(C)C1CCc2c(sc(NC(=O)C3CC=CCC3C(=O)O)c2C#N)C1 (stereo not drawn) | 71µM* | ? | -15% | 6% | -1% | -29%[57.1 µM]
COc1ccccc1CNC(=O)/C=C/c1ccc(S(=O)(=O)NCc2ccco2)cc1 | 16% | -21% | -13% | 21% | -12% | -2%
CC(=O)c1cccc(-n2c(CCC(=O)O)ccc2-c2cccs2)c1 | ? | ? | -34% | 50µM* | -9% | ?
Cc1cccc2cc3c(nc12)SC(=NCC1CCCO1)N(Cc1ccco1)C3 (stereo not drawn) | -29% | 45µM* | ? | ? | -6% | ?
Cc1ccc(/C=N/NC(=O)c2cc(-c3ccncc3)nc3ccccc23)o1 | 1% | -4% | -7% | 23% | . | 2%
Cc1ccc(S(=O)(=O)NN2C(=O)/C(=C/c3cccc(F)c3)SC2=S)cc1 | -9% | ? | -10% | ? | . | -16%
Cc1cccc(OCc2cc(=O)n3c(-c4ccccc4)csc3n2)c1C | 28µM* | ? | -34% | ? | . | .
Cc1cc2nc3ccc(=[N+](C)C)cc-3sc2cc1N | 8.9µM* | ? | -32% | 18µM* | -38% | .
O=C1CN(C(=O)c2cnccn2)c2ccccc2N1 | 29% | 2% | -21% | 2% | 3% | -2%
O=C1C(=O)N(CC2CCCO2)C(c2ccccc2[N+](=O)[O-])/C1=C(/O)c1ccccc1 (stereo not drawn) | -19% | -3% | -16% | 43% | 10% | -3%
Cc1cc(=O)[nH]c(SCC(=O)Nc2cccc(S(=O)(=O)N3CCOCC3)c2)n1 | . | -9% | -5% | 14% | 3% | -20%
CC(=O)Nc1ccccc1-c1nc2cc(C#N)c(C#N)cc2[nH]c1=O | 2% | -7% | 7% | -8% | . | 0%
Cc1ccc(S(=O)(=O)N2[C@@H](c3ccc(C(C)(C)C)cc3)C(C(=O)O)=CC[C@H]2c2ccc(Cl)c(Cl)c2)cc1 | . | 0% | -29% | -6% | -6% | -8%
CCOc1ccc(C(=O)c2ccc(O)c(O)c2O)cc1 | . | . | 3.5µM* | . | . | .
O=C1OC(c2ccc(F)cc2)=C/C1=C\c1ccc([N+](=O)[O-])o1 | 7.1µM* | . | . | . | . | .
SMILES | POLB inh | Pol eta inh | POLK inh | Pol iota inh | L3MBTL1 inh | WRN inhibitor
CCC(CC)c1nnc(NC(=O)Cc2cccs2)s1 | ? | 79µM* | -18% | -15% | -12% | -10%
Cc1ccc(NC(=O)c2sc(N)nc2-c2ccccc2)cc1C | 19% | -25% | -7% | 37% | -14% | -9%
CC(/C=C1\SC(=S)N(NS(=O)(=O)c2ccccc2)C1=O)=C\c1ccccc1 | -38% | 79µM* | -5% | ? | -6% | -1%[11.6 µM]
O=C1C=C(c2ccc(-c3ccccc3)cc2)C[C@@H](c2ccc3c(c2)OCO3)C1 | . | -6% | 0% | 16% | 5% | -1%
CN(CC(=O)Nc1ccc(F)c(F)c1F)C(=O)/C=C/c1ccco1 | . | ? | -38% | 50µM* | -17% | -16%
Cc1cc(C(=O)O)ccc1-c1ccc(/C=C2\SC(=O)N(CC(=O)Nc3ccc4c(c3)OCO4)C2=O)o1 | 0% | . | . | . | . | .
CN(C)CCNC(=O)C(=O)Nc1cc2c3c(c1)CCN3C(=O)CC2 | 31% | 4% | ? | 40µM* | . | 2%[11.6 µM]
COc1ccc(/C=C(/C(=O)N2CCCCC2C(=O)O)c2ccc(OC)c(OC)c2)cc1 (stereo not drawn) | . | -1% | 4% | 79µM* | 0% | -13%
COc1cccc(C(=O)NN2CC(O)=C(c3nc(C)cs3)C2=N)c1 | 0% | ? | -2% | 10% | 2% | -6%
O=C1S/C(=C\C=C\c2ccco2)C(=O)N1c1ccc(O)cc1 | 7.9µM* | ? | ? | 32µM* | 16µM* | ?
CN(c1cccc(Cl)c1)S(=O)(=O)c1cccc(C(=O)NCc2ccncc2)c1 | . | -16% | -12% | -21% | -1% | 5%
CCc1cc(C(=O)c2ccc(C)cc2)c(NC(=O)CCl)s1 | 0% | -20% | -3% | -3% | 35µM* | -12%
COCC(=O)Nc1ccc([N+](=O)[O-])cc1OC | 0% | -22% | 2% | 27% | 2% | 9%
Cc1ccccc1NC(=O)Cn1nnc(C(=O)NCc2ccco2)c1N | 4% | 1% | 4% | -10% | 2% | 0%
COc1ccc2ccccc2c1/C=N/Nc1ccc(Cl)c(C(=O)O)c1 | 4% | 45µM* | ? | ? | . | -30%
O=C(Nc1nc(-c2cccs2)c(C(=O)C(F)(F)F)s1)c1ccccc1 | 0% | ? | ? | 89µM* | -14% | -15%
COc1ccc(NC(=O)CN(c2ccc([N+](=O)[O-])cc2)S(=O)(=O)c2ccccc2)cc1 | 0.11µM* | -17% | -5% | 5% | -3% | 0%
COc1cccc(-n2c(SCC(=O)N3CCc4ccccc43)nnc2-c2c[nH]c3ccccc23)c1 | 0% | -4% | -3% | -1% | 6% | 4%
CCc1ccccc1NC(=O)CNC(=O)c1ccc(OCc2cn3ccccc3n2)cc1 | . | -20% | -28% | 45µM* | -14% | -21%
CC(C)Oc1ccc(C(=O)N/N=C/c2ccc(-c3ccc(S(=O)(=O)Nc4ncccn4)cc3)o2)cc1 | 1% | 2.8µM* | 45µM* | ? | . | 50µM*
O=[N+]([O-])c1cc(-c2ccc(/C=N/n3cnnc3)o2)ccc1Cl | -1% | -5% | -27% | -24% | -1% | 1%
